Measurements taken from PubChem BioAssay (EPA / NIEHS).
The source made the active and inactive calls. How the source made its calls: active means hit-call score of the fitted dose curve at least 0.9, where 1 is the maximum; inactive means score below 0.9.

target: X-box-binding protein 1 (Homo sapiens) (UniProt P17861); assay: ATG_Xbp1_CIS: Attagene CIS-FACTORIAL HepG2 Assay for human X-box Binding Protein 1 (XBP1) (AID 2282972); settings: HepG2 XBP1 cis-element reporter, Attagene multiplex; actives raise or lower the signal
Sequence (P17861 whole entry, looked up): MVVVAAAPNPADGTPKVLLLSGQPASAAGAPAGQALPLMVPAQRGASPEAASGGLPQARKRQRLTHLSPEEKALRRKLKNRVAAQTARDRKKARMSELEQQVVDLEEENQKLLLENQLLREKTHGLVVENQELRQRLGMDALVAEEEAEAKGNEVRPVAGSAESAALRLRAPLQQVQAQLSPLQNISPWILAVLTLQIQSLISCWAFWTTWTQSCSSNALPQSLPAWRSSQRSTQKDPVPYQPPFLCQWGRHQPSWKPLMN
In short: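 Multiplexed cis-reporter readout in transfected HepG2 liver cells. Exposure lasted 24 hours. Activity in either direction was fitted against DMSO as negative control and baseline.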

SMILES | outcome | AC50
CCN(CC)c1ccc(C(=C2C=CC(=[N+](CC)CC)C=C2)c2ccc(S(=O)(=O)O)cc2S(=O)(=O)[O-])cc1 | inactive | 
Clc1ccc(Cl)c(Cl)c1Cl | inactive | 
OCCOCCOCCOCCO | inactive | 
N#Cc1ccccc1 | inactive | 
CCCOCC(C)O (stereo unspecified) | inactive | 
COc1ccc(Cl)cc1C | inactive | 
O=CCCc1ccccc1 | inactive | 
CC(C)OP(=O)(CP(=O)(OC(C)C)OC(C)C)OC(C)C | inactive | 
NC(N)=NC(=O)c1nc(Cl)c(N)nc1N | inactive | 
C=CC(=O)OCCn1c(=O)n(CCOC(=O)C=C)c(=O)n(CCOC(=O)C=C)c1=O |  | 8.6 µM (active)
CC[C@]12CCCN3CCc4c(n(c5ccccc45)[C@@](O)(C(=O)OC)C1)[C@@H]32 | inactive | 
Nc1cc([N+](=O)[O-])ccc1Cl | inactive | 
CC(C#N)(CCC(=O)O)N=NC(C)(C#N)CCC(=O)O (stereo unspecified) | inactive | 
CC(C)C(C)(C)C(C)(C)C(C)(C)S | inactive | 
C[C@]12CC[C@H]3[C@@H](CCC4=CC(=O)CC[C@@]43C)[C@@H]1CC[C@@H]2C(=O)CO | inactive | 
O=c1oc(=O)c2cc3c(=O)oc(=O)c3cc12 | inactive | 
